# Laboratory results reported in PubChem BioAssay (NCATS).
# Records with an inconclusive call do not appear. Activity calls are given as the source filed them. Unless noted, calls come from the whole dose curve.
# What was measured:
# [1] = molecular target: Androgen receptor (Homo sapiens) (UniProt P10275); test: qHTS assay for small molecule agonists of androgen receptor signaling (AID 588515; active = well fitted curve in the direction sought with a large enough effect in the signal ratio, with a control signal flat; the % refers to the signal ratio; note: % is set by controls: 0 for no effect and ±100 for the full control effect); details: AR-UAS-bla HEK293, beta-lactamase ratio, agonist 16 h; activation: stronger effect = higher value
# Method in brief: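 EC50 and efficacy came from Hill fits of titrations (up to 92 uM) normalized to 30 nM R1881 as 100% and DMSO as 0%. Compound exposure was 16 h at 37 C on AR-UAS-bla HEK293 cells, with a 405/460/530 nm CCF4 fluorescence read.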
# [2] = molecular target: Androgen receptor (Homo sapiens) (UniProt P10275); test: qHTS assay for small molecule antagonists of androgen receptor signaling (AID 588516; active = well fitted curve in the direction sought with a large enough effect in the signal ratio, with a control signal flat, not every such curve was filed as active; the % refers to the signal ratio; note: % is set by controls: 0 for no effect and ±100 for the full control effect)
# Method in brief: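 Antagonist mode: inhibition of R1881-stimulated (10 nM final) bla reporter in GeneBLAzer AR HEK 293 cells, 16 h at 37C, compounds titrated. IC50 and efficacy from Hill-equation fits of 405/460–530 nm FRET ratios.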
# [3] = qHTS assay for small molecule antagonists of peroxisome proliferator-activated receptor delta signaling (AID 588535; active = well fitted inhibition curve with a large enough effect in the signal ratio, with a control signal flat, not every such curve was filed as active; the % refers to the signal ratio;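 for max response: cells co-treated with a PPAR-delta agonist as stimulator during compound exposure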); details: HEK293T PPARd-UAS-bla, beta-lactamase FRET ratio, 18 h; 460 nm channel
# Method in brief: (§1)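 GeneBLAzer PPAR-delta-UAS-bla HEK293T cells in medium with 2% charcoal/dextran FBS were preincubated 5 hrs at 37 C, then given compounds, incubated 18 hrs at 37 C, and read by CCF4 beta-lactamase fluorescence; IC50 from Hill fits.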
# [4] = molecular target: Peroxisome proliferator-activated receptor gamma (Homo sapiens) (UniProt P37231); test: qHTS assay for small molecule antagonists of peroxisome proliferator-activated receptor gamma signaling (AID 588537; active = well fitted inhibition curve with a large enough effect in the signal ratio, with a control signal flat, not every such curve was filed as active; the % refers to the signal ratio;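 note: reporter cells co-stimulated with 50 nM rosiglitazone agonist during compound treatment; % of control where 0% means no effect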)
# Method in brief: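 PPAR-gamma-UAS-bla HEK293 cells (3000/well, 1% charcoal/dextran-stripped FBS) were preincubated 6-6.5 h at 37 C, given titrated compounds, then stimulated with 50 nM rosiglitazone for 16 h. Beta-lactamase activity was read with CCF4 dye; IC50 came from Hill fits.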
# [5] = molecular target: Thyroid hormone receptor beta (Homo sapiens) (UniProt P10828); test: qHTS assay for small molecule antagonists of thyroid hormone receptor beta signaling (AID 588547; active = well fitted inhibition curve with a large enough effect in the signal ratio, with a control signal flat, not every such curve was filed as active; the % refers to the signal ratio;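 note: cells stimulated with 0.4 nM T3 agonist during compound exposure; series mostly up to about 77 µM; % is set by controls: 0 for no effect and ±100 for the full control effect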); details: TR-UAS-bla HEK293, beta-lactamase ratio, antagonist mode, 18 h
# Method in brief: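 TR-UAS-bla GripTite HEK293 cells in 2% charcoal/dextran FBS medium were preincubated 4 h at 37 C, given compound (0.59 nM to 92 uM) plus 0.4 nM T3 (final) for 18 h, then CCF4 for 2 h at RT; Hill fit gave IC50.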
# [6] = molecular target: Bile acid receptor (Homo sapiens) (UniProt Q96RI1); test: qHTS assay for small molecule antagonists of farnesoid X receptor signaling (AID 588526); note: % is set by controls: 0 for no effect and ±100 for the full control effect
# Method in brief: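 Concentration-response titrations were fitted to the Hill equation for half-maximal inhibition and maximal response, with data normalised to 50 uM chenodeoxycholic acid and DMSO control wells. Cells: FXR-UAS-bla HEK293T, dialyzed FBS.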
# [7] = qHTS assay for small molecule activators of the p53 signaling pathway (AID 651743; active = well fitted activation curve with a large enough effect in the signal ratio, not every such curve was filed as active; the % refers to the signal ratio; note: series mostly up to about 92 µM; % of control where 0% means no effect); details: HCT-116 p53RE-bla, beta-lactamase FRET ratio, 16 h; activation: stronger effect = higher value
# Method in brief: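 p53RE-bla HCT-116 cells with a stably integrated beta-lactamase reporter under p53 response elements were plated, rested 5 hours at 37 C/5% CO2, then exposed to compounds in DMSO for 16 hours at 37 C. LiveBLAzer B/G FRET substrate was read after 2 hours at room temperature.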
# [8] = molecular target: Peroxisome proliferator-activated receptor delta (Homo sapiens) (UniProt Q03181); test: qHTS assay for small molecule antagonists of peroxisome proliferator-activated receptor delta signaling (AID 588535);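 for max response: cells co-treated with a PPAR-delta agonist as stimulator during compound exposure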
# Method in brief: as §1
# [9] = qHTS assay for small molecule agonists of the antioxidant response element (ARE) signaling pathway (AID 651741; active = well fitted activation curve with a large enough effect in the signal ratio; the % refers to the signal ratio; note: potency is the fitted concentration of half-maximal effect; for activation: % of control where 0% means no effect)
# Method in brief: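 ARE-bla HepG2 cells (beta-lactamase reporter under ARE control) were plated at 2,000 cells/well, preincubated 5 h at 37 C/5% CO2, then treated with DMSO-dissolved compounds for 16 h at 37 C; LiveBLAzer B/G FRET substrate added, fluorescence read after 2 h at room temperature.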
# Sequence of Thyroid hormone receptor beta (Homo sapiens) (P10828 whole entry, looked up): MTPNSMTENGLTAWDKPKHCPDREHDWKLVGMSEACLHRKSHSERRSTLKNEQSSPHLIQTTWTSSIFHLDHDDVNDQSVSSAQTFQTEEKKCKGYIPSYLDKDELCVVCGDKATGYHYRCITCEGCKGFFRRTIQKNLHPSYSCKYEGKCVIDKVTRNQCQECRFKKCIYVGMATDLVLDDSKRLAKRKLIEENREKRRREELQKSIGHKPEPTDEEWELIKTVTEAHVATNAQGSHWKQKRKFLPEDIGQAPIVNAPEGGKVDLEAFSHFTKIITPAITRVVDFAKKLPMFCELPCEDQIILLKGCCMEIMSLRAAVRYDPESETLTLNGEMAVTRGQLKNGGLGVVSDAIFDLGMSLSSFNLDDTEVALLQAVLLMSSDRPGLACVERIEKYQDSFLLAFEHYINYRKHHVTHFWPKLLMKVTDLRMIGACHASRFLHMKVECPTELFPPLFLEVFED
# Sequence of Peroxisome proliferator-activated receptor delta (Homo sapiens) (Q03181 whole entry, looked up): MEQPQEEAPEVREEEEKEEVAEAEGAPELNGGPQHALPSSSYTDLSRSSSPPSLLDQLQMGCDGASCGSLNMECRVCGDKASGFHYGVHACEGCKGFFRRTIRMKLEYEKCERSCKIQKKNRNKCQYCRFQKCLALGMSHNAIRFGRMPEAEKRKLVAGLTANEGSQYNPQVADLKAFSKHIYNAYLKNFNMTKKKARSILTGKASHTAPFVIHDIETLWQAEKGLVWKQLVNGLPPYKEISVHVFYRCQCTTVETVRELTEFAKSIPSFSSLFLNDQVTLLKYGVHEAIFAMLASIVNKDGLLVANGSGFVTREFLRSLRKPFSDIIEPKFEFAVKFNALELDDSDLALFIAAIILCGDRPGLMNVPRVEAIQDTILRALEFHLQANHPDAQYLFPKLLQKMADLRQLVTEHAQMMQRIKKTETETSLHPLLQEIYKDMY
# Sequence of Peroxisome proliferator-activated receptor gamma (Homo sapiens) (P37231 whole entry, looked up): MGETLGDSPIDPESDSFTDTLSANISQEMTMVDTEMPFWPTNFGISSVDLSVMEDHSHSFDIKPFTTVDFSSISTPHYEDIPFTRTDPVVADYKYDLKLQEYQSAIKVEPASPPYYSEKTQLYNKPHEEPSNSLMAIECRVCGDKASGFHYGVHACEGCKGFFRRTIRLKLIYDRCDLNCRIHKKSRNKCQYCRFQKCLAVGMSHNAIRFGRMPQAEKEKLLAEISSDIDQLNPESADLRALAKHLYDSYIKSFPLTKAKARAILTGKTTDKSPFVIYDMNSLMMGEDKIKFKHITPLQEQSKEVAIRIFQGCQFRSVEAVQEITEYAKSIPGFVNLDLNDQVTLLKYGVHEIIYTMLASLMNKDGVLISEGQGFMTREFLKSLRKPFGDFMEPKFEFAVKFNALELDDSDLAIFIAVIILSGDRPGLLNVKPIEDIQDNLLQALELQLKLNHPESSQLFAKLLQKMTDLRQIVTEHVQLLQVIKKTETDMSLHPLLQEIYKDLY
# Sequence of Bile acid receptor (Homo sapiens) (Q96RI1 whole entry, looked up): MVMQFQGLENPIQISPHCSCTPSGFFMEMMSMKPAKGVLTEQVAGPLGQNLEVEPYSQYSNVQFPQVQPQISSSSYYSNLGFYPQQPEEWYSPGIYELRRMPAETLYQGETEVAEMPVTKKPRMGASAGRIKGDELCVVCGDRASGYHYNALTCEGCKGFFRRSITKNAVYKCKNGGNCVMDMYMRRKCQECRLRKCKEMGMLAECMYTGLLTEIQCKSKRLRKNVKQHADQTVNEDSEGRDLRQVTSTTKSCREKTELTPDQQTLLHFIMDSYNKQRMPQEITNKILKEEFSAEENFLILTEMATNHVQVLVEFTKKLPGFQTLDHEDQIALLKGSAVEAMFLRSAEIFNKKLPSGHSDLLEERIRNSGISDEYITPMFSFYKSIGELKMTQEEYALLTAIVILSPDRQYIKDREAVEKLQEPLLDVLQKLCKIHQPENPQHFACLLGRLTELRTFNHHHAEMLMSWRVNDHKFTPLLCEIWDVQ
# Sequence of Androgen receptor (Homo sapiens) (P10275 whole entry, looked up): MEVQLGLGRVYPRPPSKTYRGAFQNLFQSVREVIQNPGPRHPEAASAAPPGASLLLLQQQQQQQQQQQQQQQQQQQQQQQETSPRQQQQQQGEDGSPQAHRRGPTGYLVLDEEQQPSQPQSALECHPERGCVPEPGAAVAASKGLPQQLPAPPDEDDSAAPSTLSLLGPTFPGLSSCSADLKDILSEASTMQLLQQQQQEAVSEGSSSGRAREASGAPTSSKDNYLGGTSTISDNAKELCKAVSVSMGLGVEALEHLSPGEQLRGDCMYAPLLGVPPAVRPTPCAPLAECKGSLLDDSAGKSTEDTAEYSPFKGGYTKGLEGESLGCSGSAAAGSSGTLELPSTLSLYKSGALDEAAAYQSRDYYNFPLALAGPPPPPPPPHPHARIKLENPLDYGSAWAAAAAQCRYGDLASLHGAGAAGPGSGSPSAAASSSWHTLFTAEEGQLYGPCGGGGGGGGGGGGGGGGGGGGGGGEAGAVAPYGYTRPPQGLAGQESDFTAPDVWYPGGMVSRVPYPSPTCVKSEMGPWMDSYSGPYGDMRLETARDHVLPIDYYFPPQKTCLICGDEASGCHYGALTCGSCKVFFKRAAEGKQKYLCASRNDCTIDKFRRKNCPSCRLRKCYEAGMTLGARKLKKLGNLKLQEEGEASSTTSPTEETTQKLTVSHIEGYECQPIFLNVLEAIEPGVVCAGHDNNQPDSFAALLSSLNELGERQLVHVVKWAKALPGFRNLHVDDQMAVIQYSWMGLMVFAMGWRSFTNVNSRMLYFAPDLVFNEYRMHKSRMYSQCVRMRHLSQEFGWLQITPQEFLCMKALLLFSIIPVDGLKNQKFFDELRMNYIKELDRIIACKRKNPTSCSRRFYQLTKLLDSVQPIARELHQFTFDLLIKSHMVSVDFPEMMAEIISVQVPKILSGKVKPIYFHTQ
smiles,measurement,setting,value
CCCCCCCCCCCCCC(=O)OC,activation,[1],9.07% (inactive)
same,outcome,[2],inactive
same,max response,[3],-19.8%
same,Potency,[4],inactive
same,activity change % (negative = inhibition),[5],3.36% (inactive)
CCCN(CCC)c1c([N+](=O)[O-])cc(C(F)(F)F)c(N)c1[N+](=O)[O-],Potency,[6],inactive
CC1(C)CC(NCCCCCCNC2CC(C)(C)NC(C)(C)C2)CC(C)(C)N1,activation,[1],6.67% (inactive)
same,outcome,[2],inactive
same,Potency,[6],inactive
same,Potency,[4],inactive
same,activity change % (negative = inhibition),[5],-26.6% (inactive)
same,activation,[7],-1.03% (inactive)
CCCCCCCCCC(C)=O,activation,[1],-3.13% (inactive)
same,outcome,[2],inactive
same,max response,[3],26.8%
same,Potency,[8],inactive
same,Potency,[4],inactive
same,activity change % (negative = inhibition),[5],-10.7% (inactive)
same,Potency,[9],inactive
same,activation,[7],-2.23% (inactive)
C/C=C/C/C=C\CCCCCCCCOC(C)=O,Potency,[6],inactive
same,max response,[3],15.9%
same,Potency,[8],inactive
same,Potency,[4],inactive
same,activity change % (negative = inhibition),[5],-5.4% (inactive)
same,Potency,[9],inactive
same,activation,[7],-0.736% (inactive)
CC(C)OC(=O)c1ccccc1C(=O)OC(C)C,Potency,[6],inactive
same,Potency,[4],inactive
CC(C)(C)c1cccc(C(C)(C)C)c1O,Potency,[6],inactive
same,max response,[3],-24.3%
same,Potency,[8],inactive
same,Potency,[4],inactive
same,activity change % (negative = inhibition),[5],16.3% (inactive)
same,Potency,[9],inactive
same,activation,[7],-0.526% (inactive)
CCc1c(C(=O)O)c(=O)cnn1-c1ccc(Cl)cc1,Potency,[6],inactive
same,max response,[3],48.3%
same,Potency,[8],inactive
same,Potency,[4],inactive
same,activity change % (negative = inhibition),[5],4.34% (inactive)
same,Potency,[9],inactive
same,activation,[7],1.9% (inactive)
c1ccc2cc3ccccc3cc2c1,Potency,[6],inactive
same,Potency,[4],inactive
same,activity change % (negative = inhibition),[5],-13.8% (inactive)
same,Potency,[9],inactive
same,activation,[7],7.64% (inactive)
CN(C)Cc1cc(CN(C)C)c(O)c(CN(C)C)c1,activation,[1],-17.5% (inactive)
same,outcome,[2],inactive
same,Potency,[6],inactive
same,Potency,[9],inactive
same,activation,[7],-4% (inactive)
CC(C)c1cccc(C(C)C)c1,Potency,[6],inactive
same,max response,[3],-5.64%
same,activity change % (negative = inhibition),[5],-5.42% (inactive)
same,Potency,[9],inactive
c1ccc2c(c1)Cc1ccccc1-2,Potency,[6],inactive
same,activity change % (negative = inhibition),[5],-15.6% (inactive)
Cl[Si](Cl)(Cl)c1ccccc1,activation,[1],7.73% (inactive)
same,outcome,[2],inactive
same,Potency,[6],inactive
same,max response,[3],13.6%
same,Potency,[8],inactive
same,Potency,[4],inactive
same,activity change % (negative = inhibition),[5],-0.0742% (inactive)
same,Potency,[9],inactive
same,activation,[7],-5.69% (inactive)
Nc1ccc(N)c2c1C(=O)c1c(N)ccc(N)c1C2=O,activation,[1],5.62% (inactive)
same,outcome,[2],inactive
same,activity change % (negative = inhibition),[5],20.4% (inactive)
same,Potency,[9],27.3 µM (active)
CC1(C)[C@@H]([C@@H](Br)C(Br)(Br)Br)[C@H]1C(=O)O[C@H](C#N)c1cccc(Oc2ccccc2)c1,activation,[1],-17.3% (inactive)
same,activity change % (negative = inhibition),[5],-17.9% (inactive)
same,Potency,[9],21.7 µM (active)
O=C(Cl)c1ccc(C(=O)Cl)cc1,max response,[3],-9.41%
same,activity change % (negative = inhibition),[5],0.623% (inactive)
same,activation,[7],-0.615% (inactive)
CCCCCCCC(=O)Oc1c(Br)cc(C#N)cc1Br,Potency,[4],inactive
same,activity change % (negative = inhibition),[5],-2.51% (inactive)
same,Potency,[9],61.1 µM (active)
CCCCCCCCCCCCCCCCCC#N,max response,[3],1.68%
same,Potency,[4],inactive
same,activity change % (negative = inhibition),[5],11.1% (inactive)
same,Potency,[9],inactive
same,activation,[7],-6.64% (inactive)
CC/C=C/CCCCCCCCCCOC(C)=O,max response,[3],25.9%
same,activity change % (negative = inhibition),[5],4.15% (inactive)
same,Potency,[9],inactive
CC(C)(C)c1cc(C(C)(C)C)c(O)c(C(C)(C)C)c1,max response,[3],12%
same,Potency,[8],inactive
same,Potency,[4],inactive
same,activity change % (negative = inhibition),[5],-16.9% (inactive)
C=CC(=O)OCC(C)OCC(C)OCC(C)OC(=O)C=C (configuration not stated),max response,[3],41.6%
same,Potency,[8],inactive
same,Potency,[4],inactive
same,activity change % (negative = inhibition),[5],0.874% (inactive)
same,activation,[7],0.712% (inactive)
CCCCCCCCCCCCCCCC,max response,[3],55.6%
same,Potency,[8],inactive
same,Potency,[4],inactive
same,activity change % (negative = inhibition),[5],-0.344% (inactive)
CC(C)c1ccc(C(C)C)cc1,Potency,[9],inactive
same,activation,[7],-6.39% (inactive)
CCCCCCCC(=O)OC,max response,[3],18.8%
same,Potency,[8],inactive
same,activity change % (negative = inhibition),[5],13.2% (inactive)
same,Potency,[9],inactive
same,activation,[7],3.63% (inactive)
CCCC/C=C/CCCCO,Potency,[4],inactive
same,activity change % (negative = inhibition),[5],0.772% (inactive)
same,Potency,[9],inactive
C=C[Si](OCCOC)(OCCOC)OCCOC,max response,[3],25.9%
same,Potency,[8],inactive
same,Potency,[9],inactive
same,activation,[7],-3.03% (inactive)
C=C(C)C(=O)OCCCCCCCCCCCC,max response,[3],-35.9%
same,Potency,[8],inactive
same,Potency,[4],inactive
same,activity change % (negative = inhibition),[5],0.53% (inactive)
c1ccc(OCCOc2ccccc2)cc1,max response,[3],9.85%
same,Potency,[8],inactive
same,Potency,[4],inactive
same,activity change % (negative = inhibition),[5],5.59% (inactive)
same,Potency,[9],inactive
Cc1c(Cl)cccc1Cl,activity change % (negative = inhibition),[5],-11.7% (inactive)
Fc1ccc(Br)cc1,Potency,[4],inactive
CCCCOCCOCCOCCO,max response,[3],-4.48%
same,Potency,[8],inactive
same,Potency,[4],inactive
same,activity change % (negative = inhibition),[5],-0.828% (inactive)
same,Potency,[9],inactive
same,activation,[7],2.9% (inactive)
CCCCOCCOCCO,Potency,[4],inactive
same,activity change % (negative = inhibition),[5],15.3% (inactive)
same,Potency,[9],inactive
same,activation,[7],0.276% (inactive)
O=C1CCCCCCCCCCC1,max response,[3],31.3%
same,Potency,[8],inactive
same,activity change % (negative = inhibition),[5],4.81% (inactive)
same,Potency,[9],inactive
CCCCOCCOCCOC(C)=O,max response,[3],11.1%
same,Potency,[8],inactive
same,activity change % (negative = inhibition),[5],-10.2% (inactive)
same,Potency,[9],inactive
CC1=CC2C3CC(C=C3C)C2C1 (configuration not stated),max response,[3],7.89%
same,Potency,[4],inactive
same,Potency,[9],inactive
CC(=O)CC(=O)Nc1ccccc1C,activity change % (negative = inhibition),[5],7.41% (inactive)
same,activation,[7],-0.568% (inactive)
CC1(C)CC(OC(=O)CCCCCCCCC(=O)OC2CC(C)(C)NC(C)(C)C2)CC(C)(C)N1,max response,[3],5.94%
same,Potency,[8],inactive
same,activation,[7],-2.75% (inactive)
CC1(C)CC(N)CC(C)(CN)C1 (configuration not stated),max response,[3],-18%
same,Potency,[8],inactive
same,Potency,[9],inactive
same,activation,[7],-1.29% (inactive)
C#CCOC(=O)[C@@H](C)Oc1ccc(Oc2ncc(Cl)cc2F)cc1,Potency,[6],inactive
same,max response,[3],41.4%
same,Potency,[8],inactive
same,Potency,[4],inactive
same,activation,[7],-3.45% (inactive)
